These results are taken from PubChem BioAssay.

A word on the viability: it is a read-out of living cells in per cent, often relative to untreated cells.

Several values for one entry are separate records, joined by “and”; a condition that tells them apart may be missing. Identical values can stand only once. Activity calls are given as the source filed them.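 Rule for the calls, unless noted: active = compounds whose cell count with miR-34 switched on is under 0.7 times the count with it off; inactive = the rest.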

The nature of test [1]: hESC survival regulators, cell-based (AID 493140; call rule not given here;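 note: cells exposed to compounds for four days before counting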). To be noted: human embryonic stem cell survival screen; stronger effect = higher value.
Test [2] is described as follows: liver-stage malaria parasite growth inhibition, primary screen, cell-based, HepG2, luciferase luminescence, HepG2 viability (AID 624349; in the data active = parasite load remaining mostly below about 12%, no sharp cut-off; inactive = mostly above about 10%;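 note: 100% = mean of DMSO negative control wells on the same plate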). Particulars: P. berghei liver stage in HepG2, luciferase luminescence, concentration not given here; parasite load remaining: stronger effect = lower value; viability: measured here: HepG2 viability without parasites.
A short description of test [3]: sensitizers of A549 cells to miR-34 induction, primary screen, imaging, A549 dox-inducible miR-34, nuclei and caspase counts (AID 1347080). Particulars: A549 miR-34 inducible, Hoechst nuclei count, 48 h.
Where [4] appears, read: stronger effect = lower value, cell number ratio, induced over uninduced.
Setting [5] is: measured here: relative caspase fold change +Dox/-Dox.
Where [6] appears, read: measured here: total cells with miR-34 induction, stronger effect = lower value.
Setting [7] is: measured here: total cells without miR-34 induction.

Regarding `S=C(NC1CCCCC1)N1CCC(C2C=NC=N2)CC1` (configuration not stated), in test [1], the survival is 6.25 (inactive). Further, the parasite load remaining in test [2] was 49.2% (inactive). In addition, the viability in test [2] amounted to 96.4%. The figures for the fold change in test [3] (setting [4]) and in test [3] (setting [5]) were 0.857 (inactive) and 1.52, respectively. The results for the cell count in test [3] (setting [6]) and in test [3] (setting [7]) were 8240 and 9620, respectively.
Turning to `CCC(=O)OC1(C(=O)CCl)[C@@H](C)C[C@H]2[C@@H]3CCC4=CC(=O)C=C[C@]4(C)[C@@]3(F)[C@@H](O)C[C@@]21C` (some centres not stated), in test [1], the survival was 2.5 (inactive). In test [2], the parasite load remaining is 141% (inactive). For the same compound, the viability in test [2] was found to be 94.7%. Also, the figures for the fold change in test [3] (setting [4]) and in test [3] (setting [5]) were 0.789 (inactive) and 1.5, respectively. The cell count in test [3] (setting [6]) came to 5850; in test [3] (setting [7]) it was 7420.
Take `CCCCCCCCCCCCCCC(F)C(=O)O` (configuration not stated): the survival in test [1] is 81.6 (inactive). The fold change in test [3] (setting [4]) was 0.989 (inactive) and 1.01 (inactive); in test [3] (setting [5]), 1.15 and 0.824. Also, the cell count is 6040 and 6340 in test [3] (setting [6]); 6110 and 6280 in test [3] (setting [7]).
On to `CCCCCC(=O)CC[C@@H]1[C@@H](C/C=C\CCCC(=O)O)[C@@H](O)C[C@H]1O`, for which the survival in test [1] was 82.4 (inactive). Further, the fold change in test [3] (setting [4]) was 0.925 (inactive); in test [3] (setting [5]) it was 1.4. Besides, the cell count came to 5510 in test [3] (setting [6]) and 5950 in test [3] (setting [7]).
On to `CCOCCOCCOCCOCCOCCOCCOCCOCCOCCO` (tested in a mixture with another compound), for which, in test [2], the parasite load remaining is 30.7% (inactive). The viability in test [2] turned out to be 102%. In addition, the fold change is 0.959 (inactive) in test [3] (setting [4]) and 1.63 in test [3] (setting [5]). Also, the cell count in test [3] (setting [6]) amounted to 11300; in test [3] (setting [7]) it was 11800.
For `O=C(O)C1(O)C[C@H](O)C(O)[C@@H](O)C1` (some centres not stated), in test [2], the parasite load remaining was 88.4% (inactive). Moreover, the viability in test [2] was 72.5%. Moreover, the fold change is 0.922 (inactive) in test [3] (setting [4]) and 0.931 in test [3] (setting [5]). The cell count in test [3] (setting [6]) worked out at 8930; in test [3] (setting [7]), 9680.
On to `CCCCCCCC/C=C\CCCCCCCC(=O)OC[C@@H](O)COP(=O)(O)O`, for which the survival in test [1] is 57.2 (inactive). The fold change was 0.957 (inactive) and 0.893 (inactive) in test [3] (setting [4]); 1.42 and 0.522 in test [3] (setting [5]). The cell count in test [3] (setting [6]) was 6370 and 5350; in test [3] (setting [7]), 6660 and 5990.
As to `CCC1OC(=O)[C@H](C)C(=O)[C@H](C)[C@@H](OC2O[C@H](C)C[C@H](N(C)C)[C@H]2O)[C@](C)(OC)C[C@@H](C)C(=O)[C@H](C)[C@H]2N(CCCCn3cnc(-c4cccnc4)c3)C(=O)OC12C` (some centres not stated), the parasite load remaining in test [2] is 141% (inactive) and 312% (inactive). Besides, the viability in test [2] was 91.8% and 96.9%. The fold change in test [3] (setting [4]) is 0.904 (inactive); in test [3] (setting [5]) it was 2.11. Also, the cell count in test [3] (setting [6]) amounted to 11200; in test [3] (setting [7]), 12400.
With `CCCCCCCCCCCCCC(=O)N[C@H](C)[C@@H](O)c1ccccc1`, the survival in test [1] was 87.5 (inactive). Further, the fold change in test [3] (setting [4]) is 1.02 (inactive); in test [3] (setting [5]), 1.49 and 1.71. Also, the cell count was 5830 and 6030 in test [3] (setting [6]); 5700 and 5920 in test [3] (setting [7]).
In the case of `CC(C)[N+]1(C)[C@@H]2CC[C@@H]1CC(OC(=O)C(CO)c1ccccc1)C2` (some centres not stated), in test [2], the parasite load remaining is 92% (inactive). In test [2], the viability is 107%. Moreover, the fold change was 0.845 (inactive) in test [3] (setting [4]) and 1.32 in test [3] (setting [5]). In addition, the cell count in test [3] (setting [6]) worked out at 9220; in test [3] (setting [7]) it was 10900.
For the compound `O=C(O)CCC/C=C\C[C@H]1C(=O)C[C@@H](O)[C@@H]1/C=C/[C@@H](O)CCc1ccccc1`, the survival in test [1] was 102 (inactive). Moreover, the fold change in test [3] (setting [4]) is 0.93 (inactive) and 0.922 (inactive); in test [3] (setting [5]), 1.16 and 1.61. In addition, the cell count in test [3] (setting [6]) was 5630 and 5680; in test [3] (setting [7]), 6050 and 6160.
On to `COc1ccc(CC(C)(N)C(=O)O)cc1OC` (configuration not stated), for which, in test [1], the survival was 17 (inactive). For the same compound, the parasite load remaining in test [2] is 64.7% (inactive). Also, in test [2], the viability came out at 74.8%. Also, the fold change was 0.962 (inactive) in test [3] (setting [4]) and 0.938 in test [3] (setting [5]). For the same compound, the figures for the cell count in test [3] (setting [6]) and in test [3] (setting [7]) were 9190 and 9550, respectively.
Turning to `C[C@H]1c2cccc(O)c2C(O)=C2C(=O)C3(O)C(O)=C(C(N)=O)C(=O)[C@@H](N(C)C)[C@@H]3[C@@H](O)[C@@H]21` (some centres not stated), the survival in test [1] is 3.25 (inactive). In test [2], the parasite load remaining is 62.9% (inactive). In addition, the viability in test [2] was 97.2%. Besides, the fold change was 0.641 (active) in test [3] (setting [4]) and 1.76 in test [3] (setting [5]). For the same compound, the values for the cell count in test [3] (setting [6]) and in test [3] (setting [7]) were 4060 and 6330, respectively.
As to `C[N+]1(C)CCC[C@H]1C(=O)[O-]`, the survival in test [1] was 11.7 (inactive). Besides, in test [2], the parasite load remaining was 174% (inactive) and 67% (inactive). In addition, the viability in test [2] is 106% and 78.6%. Also, the fold change was 0.876 (inactive) in test [3] (setting [4]) and 1.44 in test [3] (setting [5]). Moreover, the cell count in test [3] (setting [6]) came out at 8860; in test [3] (setting [7]) it was 10100.
For the compound `Nc1ncnc2c1ncn2C1O[C@H](CO)[C@@H](O)[C@@H]1O` (some centres not stated), the parasite load remaining in test [2] is 68.6% (inactive). The viability in test [2] was found to be 95.5%. The fold change in test [3] (setting [4]) was 0.85 (inactive); in test [3] (setting [5]), 1.24. The results for the cell count in test [3] (setting [6]) and in test [3] (setting [7]) were 7580 and 8920, respectively.
`COc1ccc2c3c([nH]c2c1)[C@H]1C[C@H]2[C@H](C[C@@H](O)[C@H](OC)[C@H]2C(=O)O)CN1CC3`: in test [1], the survival is 7.42 (inactive). Further, in test [2], the parasite load remaining is 113% (inactive). For the same compound, the viability in test [2] turned out to be 75.4%. In addition, the fold change was 0.96 (inactive) in test [3] (setting [4]) and 0.581 in test [3] (setting [5]). The cell count in test [3] (setting [6]) is 9000; in test [3] (setting [7]), 9370.
As to `C[C@@H]1C(=O)O[C@H]2CC34[C@H]5C[C@@H](C(C)(C)C)[C@]36[C@@H](OC(=O)[C@@H]6O)O[C@@]4(C(=O)O5)[C@]21O` (some centres not stated), the parasite load remaining in test [2] is 93.7% (inactive). Further, the viability in test [2] worked out at 99.1%. Besides, the fold change in test [3] (setting [4]) is 0.905 (inactive); in test [3] (setting [5]), 1.08. Besides, the cell count came to 9000 in test [3] (setting [6]) and 9940 in test [3] (setting [7]).
Take `CC(=O)OCC(=O)[C@@]1(O)CC[C@H]2[C@@H]3CCC4=CC(=O)CC[C@]4(C)C3(F)C(=O)C[C@@]21C` (some centres not stated): the parasite load remaining in test [2] was 49% (inactive). Besides, in test [2], the viability was 46.2%. For the same compound, the values for the fold change in test [3] (setting [4]) and in test [3] (setting [5]) were 0.875 (inactive) and 1.05, respectively. Besides, the cell count was determined as 6080 in test [3] (setting [6]) and 6960 in test [3] (setting [7]).
As for `CCCCCCCCCCCCCCC[C@@H](O)[C@H](CO)NC(=O)CCCCCCC`, the survival in test [1] was 84.9 (inactive). Moreover, the fold change was 0.925 (inactive) in test [3] (setting [4]) and 1.41 in test [3] (setting [5]). The cell count amounted to 5910 in test [3] (setting [6]) and 6390 in test [3] (setting [7]).
`Nc1ncnc2c1c(I)cn2[C@@H]1O[C@H](CO)[C@H](O)C1O` (some centres not stated): the parasite load remaining in test [2] was 129% (inactive). Besides, the viability in test [2] came to 64.4%. The fold change in test [3] (setting [4]) was 1.01 (inactive); in test [3] (setting [5]), 0.838. In addition, the cell count in test [3] (setting [6]) was 1250; in test [3] (setting [7]), 1240.
As for `CN(C)c1ccc(O)c2c1CC1CC3[C@@H](N(C)C)C(=O)C(C(N)=O)=C(O)[C@]3(O)C(=O)C1=C2O` (some centres not stated), in test [2], the parasite load remaining is 53.7% (inactive). Besides, in test [2], the viability was 42.6%. Further, the fold change was 0.679 (active) in test [3] (setting [4]) and 1.3 in test [3] (setting [5]). In addition, the cell count amounted to 3880 in test [3] (setting [6]) and 5720 in test [3] (setting [7]).
With `CO[C@H]1C[C@H](O[C@H]2[C@H](C)[C@@H](OC3O[C@H](C)C[C@H](N(C)C)[C@H]3OC(C)=O)[C@@H](C)C[C@]3(CO3)C(=O)[C@H](C)[C@@H](OC(C)=O)[C@@H](C)[C@@H](C)OC(=O)[C@@H]2C)O[C@@H](C)[C@@H]1OC(C)=O` (some centres not stated), in test [2], the parasite load remaining was 45.4% (inactive) and 43.2% (inactive). The viability in test [2] was 71.3% and 92%. Also, the fold change is 0.885 (inactive) in test [3] (setting [4]) and 2.77 in test [3] (setting [5]). The cell count is 11900 in test [3] (setting [6]) and 13400 in test [3] (setting [7]).
